From PubChem BioAssay AID449762 (Southern Research Specialized Biocontainment Screening …, 2010)
Out of some 330,000 compounds screened, about 1,900 (0.58%) were called active. Roughly 4% stayed inconclusive and do not appear here. Cut-off read from the data, not from the text of the source: inconclusive = inhibition above about 70% without an active follow-up result; inactive = below that. Not all results are given here. Results with a measured potency or affinity are listed apart.

Assay: M. tuberculosis growth inhibition, HTS (AID 449762);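 note: bacterial growth assessed after seven days of incubation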
Conditions: M. tuberculosis H37Rv growth inhibition, 7H9 media; at 25 µM; hits give high values

Structure (SMILES) | inhibition
Cc1ccc(C(=O)N2CCN3C(=O)c4ccccc4C23c2ccc(Cl)cc2)cc1 (stereo not given) | 13.6% (inactive)
O=C(c1ccccc1)N1CCN2C(=O)c3ccccc3C12c1ccc(Cl)cc1 (stereo not given) | 4.61% (inactive)
COc1cccc(NC(=O)Nc2ccc(Br)cn2)c1 | 4.97% (inactive)
O=c1cc(CSCc2ccc(Cl)cc2)[nH]c(=O)[nH]1 | -3.47% (inactive)
Cc1[nH][nH]c(=O)c1N=Nc1ccc(Cl)cc1 | -1.91% (inactive)
CCCNC(=O)c1onc(CSc2ccc(Cl)cc2)c1C(=O)NCCOC | -3.57% (inactive)
Nn1c(SCc2ccc([N+](=O)[O-])cc2)nc2ccccc2c1=O | 16.5% (inactive)
CCCCn1c(N)c(C(=O)OCC2CCCO2)c2nc3ccccc3nc21 (stereo not given) | 15.8% (inactive)
Nc1c(C(=O)OCC2CCCO2)c2nc3ccccc3nc2n1C1CCCCC1 (stereo not given) | 1.24% (inactive)
CCc1ccccc1N(CC(=O)NC1CCCCC1)C(=O)CNC(=O)c1ccco1 | 2.96% (inactive)
O=C(NCc1ccco1)C1CCCN(c2ncnc3c2nc2n3CCCCC2)C1 (stereo not given) | 1.1% (inactive)
O=C(O)C1CCN(S(=O)(=O)c2cccc3nsnc23)CC1 | 0.03% (inactive)
Cc1c(C(=O)NC(=S)NCC(C)C)oc2ccccc12 | -6.41% (inactive)
COc1ccccc1C1c2ccc3ccccc3c2Oc2ncn(CCCO)c(=N)c21 (stereo not given) | 5.41% (inactive)
COc1ccc(C2c3ccc4ccccc4c3Oc3ncn(CCO)c(=N)c32)cc1OC (stereo not given) | 6.98% (inactive)
COC(=O)Cn1c(C)nc([N+](=O)[O-])c1Br | 0.3% (inactive)
Cc1c(Br)c([N+](=O)[O-])nn1CC(=O)c1ccccc1 | -1.84% (inactive)
Cc1ccc(S(=O)(=O)NC(Cc2ccc(Cl)cc2)C(=O)O)cc1 (stereo not given) | 4.83% (inactive)
COc1ccccc1-c1c(C)oc2c(CN3CCOCC3)c(O)ccc2c1=O | 0.75% (inactive)
COc1ccc(Br)cc1/C=N/NC(=O)c1cc(OC)c(OC)c(OC)c1 | -3.85% (inactive)
COc1cc(C(=O)N/N=C/c2ccsc2C)cc(OC)c1OC | 17.9% (inactive)
Cc1ccc(CCNC(=O)C2CCN(S(=O)(=O)c3ccc4nc5c(c(C(=O)O)c4c3)CCCC5)CC2)cc1 | -1.27% (inactive)
Cc1nc2ncnn2c(Nc2ccc3c(c2)OCCO3)c1C | 6.9% (inactive)

Structure (SMILES) | inhibition
COc1ccc(NC(=O)COC(=O)CCC2CCCCC2)cc1 | 8.09% (inactive)
COc1ccc(Cl)c2sc(N3CCN(C(=O)C4=COCCO4)CC3)nc12 | 35.6% (inactive)
O=C(C1=COCCO1)N1CCN(c2nc3ccc([N+](=O)[O-])cc3s2)CC1 | 1.78% (inactive)
COc1ccc(NC(=O)COC(=O)/C=C/c2ccccc2[N+](=O)[O-])cc1OC | 0.41% (inactive)
Cc1sc2ncn(CC(=O)N3CCN(c4ccccn4)CC3)c(=O)c2c1S(=O)(=O)N1CCCCC1 | -2.75% (inactive)
CN1CCN(CCCN2c3ccccc3Sc3ccc(S(=O)(=O)N(C)C)cc32)CC1 | 7.63% (inactive)
FC(F)(F)c1ccc2c(c1)N(CCCN1CCN(CCCl)CC1)c1ccccc1S2 | 4.41% (inactive)
CS(=O)(=O)c1ccc(Cl)c(NC(=O)C2CC(=O)N(Cc3ccco3)C2)c1 (stereo not given) | 3.6% (inactive)
S=C(NC1CCCC1)N1CCN(c2ccccn2)CC1 | -3.07% (inactive)
CC1=NN(C(=O)c2ccccc2)C(O)(c2ccc(Br)cc2)C1 (stereo not given) | -3.64% (inactive)
CC1=NN(C(=O)c2ccc(Cl)cc2)C(O)(c2ccccc2)C1 (stereo not given) | 28% (inactive)
Cc1cccc(NC(=O)CNC(=O)c2sc3ccccc3c2Cl)n1 | -2.76% (inactive)
COc1ccc([C@@H]2CC=C(C(=O)O)[C@H](c3ccc(C(C)(C)C)cc3)N2S(=O)(=O)c2ccc(C)cc2)cc1OC | 4.96% (inactive)
CCS(=O)(=O)c1ccc2c(c1)N(S(C)(=O)=O)CC(C(=O)NC1CC1)O2 (stereo not given) | 0.09% (inactive)
O=C(O)Cn1c(=O)c(-c2ccccc2)nc2ccccc21 | -12.6% (inactive)
On1c(-c2ccccc2)nc2ccccc21 | 9.54% (inactive)
N#Cc1ccccc1S(=O)(=O)N1CCN(CC(O)COc2ccccc2F)CC1 (stereo not given) | 3.84% (inactive)
N=C1C(c2ccccc2)=C(O)CN1c1cccc2ccccc12 | -2.85% (inactive)
CCOc1ccc(/C=C2\SC(=S)N(N3C(=O)C4CC4C3=O)C2=O)cc1 (stereo not given) | -8.07% (inactive)
CCc1ccc(NC(=S)Nc2ccc3cn[nH]c3c2)cc1 | 32% (inactive)
CCNC(=S)Nc1ccc2cn[nH]c2c1 | -5.21% (inactive)
CCCCn1cnc2c(oc3ccccc32)c1=O | -0.57% (inactive)
Nc1nn(S(=O)(=O)c2ccccc2)cc1-c1cccc([N+](=O)[O-])c1 | 1.89% (inactive)

Structure (SMILES) | inhibition
CN(C)[C@@H]1C(=O)C(C(N)=O)=C(O)[C@@]2(O)C(=O)C3=C(O)c4c(O)ccc(Cl)c4[C@@](C)(O)[C@H]3C[C@@H]12 | 5.01% (inactive)
CCOc1ccc(NC(=O)CCC(=O)Oc2ccc(C)cc2)cc1 | -3.3% (inactive)
O=C(COC(=O)Cc1ccsc1)Nc1ccccc1 | -4.1% (inactive)
C=CCNC(=S)NNC(=O)c1csc(CC)c1 | -5.45% (inactive)
Cc1ccc(NC(=O)C(C)N=C2NS(=O)(=O)c3ccccc32)cc1F (stereo not given) | 11% (inactive)
CC(=O)N1CCN(c2ccc([N+](=O)[O-])cc2)CC1 | -5.3% (inactive)
CC(=O)N1CCN(c2ccc([N+](=O)[O-])c(-n3nc(C)cc3C)c2)CC1 | 1.6% (inactive)
CCOc1ccccc1OCC(=O)OCC(=O)c1c(N)n(CC(C)C)c(=O)n(C)c1=O | 0.88% (inactive)
CC(=O)OCC(=O)C1CCC2C3CC=C4CC(O)CCC4(C)C3CCC12C (stereo not given) | -10.9% (inactive)
CN(Cc1cccc(Cl)c1Cl)C(=O)c1cccc(S(=O)(=O)N2CCN(Cc3ccccc3)CC2)c1 | -12.3% (inactive)
COc1cc(-c2c(C#N)c(=O)[nH]c3c2c(C)nn3-c2ccccc2)ccc1O | 51.3% (inactive)
Cc1nn(-c2ccc(F)cc2)c2nc(N)c(C#N)c(-c3ccc(O)c(O)c3)c12 | 1.53% (inactive)
O=C1c2ccc([N+](=O)[O-])cc2S(=O)(=O)N1Cc1ccccc1 | -6.93% (inactive)
CCc1noc(C)c1C(=O)Nc1nc(-c2cc(C)ccc2C)c(C)s1 | -0.88% (inactive)
CCc1noc(C)c1C(=O)Nc1nc2ccc(F)cc2s1 | 68.5% (inactive)
CC(=NCc1cccnc1)C1=C(O)c2ccccc2C1=O | -1.08% (inactive)
CC(=NCc1ccc2c(c1)OCO2)c1c(O)[nH]c(=O)[nH]c1=O | -12.3% (inactive)
CCn1c(=O)c2cc(C(=O)NCCC(C)C)sc2c2ccccc21 | 9.29% (inactive)
O=C(Cn1nnc2ccccc21)c1cccc([N+](=O)[O-])c1 | -4.83% (inactive)
CN(C(=O)c1ccc(-c2ccccc2)cc1)C1CCCCC1 | 53.6% (inactive)
CCOc1ccc(NS(=O)(=O)c2ccc(C(=O)N(C)CC(=O)Nc3ccc(C)cc3)cc2)cc1 | 56.7% (inactive)
CCCSc1ccc(-c2nn(-c3ccccc3)cc2/C=C(/C#N)C(=O)NCCCOC)cc1 | -1.57% (inactive)
CCSc1ccc(-c2nn(-c3ccccc3)cc2/C=C(/C#N)C(=O)NCCCOC)cc1 | 6.88% (inactive)

Structure (SMILES) | inhibition
O=C(N/N=C(/CC(=O)c1cccs1)C(F)(F)F)c1ccc(O)cc1 | 33.1% (inactive)
O=C(N/N=C(\CC(=O)c1cccs1)C(F)(F)F)c1cccnc1 | -1.08% (inactive)
CC(C)Nc1nc(NC(C)C)nc(OCCOC(=O)c2ccccc2)n1 | 2.84% (inactive)
CCOC(=O)[C@@H]1[C@H]2COc3cc(OC)ccc3[C@@H]2N2C(=O)N(c3ccc(C(F)(F)F)cc3)C(=O)[C@]12C | 1.49% (inactive)
CCOC(=O)[C@@H]1[C@H]2COc3cc(OC)ccc3[C@H]2N2C(=O)N(c3ccc(C(F)(F)F)cc3)C(=O)[C@@]12C | 6.64% (inactive)
O=C(CC1SC(=O)N(c2ccccc2)C1=O)Nc1ccc(Cl)cc1 (stereo not given) | -2.72% (inactive)
O=C(NN=C1CCCC1)c1cccc(Br)c1 | 8.38% (inactive)
O=C(N/N=C1\CCCc2ccccc21)c1cccc(Br)c1 | 17.8% (inactive)
O=C(Nc1ccc(Nc2ccccc2)cc1)C1CC1 | 0.68% (inactive)
O=C(Nc1ccc(N2CCOCC2)cc1)C1CC1 | -20.2% (inactive)
CC(C)(C)c1ccc(OCCC(=O)NNC(=O)c2ccccc2)cc1 | -10.6% (inactive)
O=C(COc1ccc([N+](=O)[O-])cc1)N(Cc1cccs1)C1CCS(=O)(=O)C1 (stereo not given) | -4.33% (inactive)
COc1ccccc1N1CCN(S(=O)(=O)CCNC(=O)CC2CCCCC2)CC1 | -4.01% (inactive)
COCCNC(=O)C(c1ccc(C)cc1)N(C(=O)C(=O)NC1CCCC1)c1ccc2c(c1)OCCO2 (stereo not given) | 0.7% (inactive)
COCCNC(=S)N/N=C(\C)c1ccc(OC(F)F)cc1 | 2.04% (inactive)
COCCNC(=S)N/N=C(\C)c1ccc(O)cc1 | -0.19% (inactive)
O=C(Nc1ccccc1-c1nc2ccccc2[nH]1)c1sc2ccccc2c1Cl | 8.98% (inactive)
CCN1CCN(Cc2ccc(NC(=O)c3ccc(C)c(NC(=O)c4ccnnc4)c3)cc2C(F)(F)F)CC1 | -1.41% (inactive)
CCN1CCN(Cc2ccc(NC(=O)c3ccc(C)c(NC(=O)c4ccc5n[nH]nc5c4)c3)cc2C(F)(F)F)CC1 | 4.3% (inactive)
COC(=O)c1cc(NC(=O)Cc2ccc(OC)cc2)cc(C(=O)OC)c1 | -3.89% (inactive)
CC1CCC(NC(=O)COC(=O)C2=NN(c3ccccc3)C(=O)CC2)CC1 (stereo not given) | 1.24% (inactive)
